Assay results as given in PubChem BioAssay AID463173 (ICCB-Longwood Screening Facility, Harvard Medical School, 2010).
In all, about 52,000 compounds went through this assay and about 1,700 (3.3%) were called active. No stated cut-off is given here; in the data, active means survival mostly below about 52% (no sharp cut-off); inactive means mostly above about 56%. For the sample, actives were picked, then their nearest neighbours and some compounds at random.

system: Wild type; test: growth inhibition of S. aureus wild type versus tarO mutant, primary screen, teichoic acid synthesis inhibitors, RN4220, OD600 (AID 463173); details: S. aureus RN4220 wild type/DeltatarO growth, OD600, 18 h, stronger effect = lower value, screened at 18.75 µg/mL (by protocol)

SMILES | survival
O=S(=O)(c1ccc2nc(Nc3cccc(F)c3)ccc2c1)N1CCCC1 | 75% (inactive)
O=C(Nc1cccc(C(F)(F)F)c1)c1cccs1 | 116% (inactive)
CCCN1CCN(C(=O)Cn2c(-c3cccs3)cc3cc(F)ccc32)CC1 | 85% (inactive)
O=C(C1CCN(c2nc3ccccc3[nH]2)CC1)N1CCN(c2ccccc2)CC1 | 85% (inactive)
COc1cccc(C(=O)c2sc(Nc3ccc(F)c(Cl)c3)nc2N)c1 | 65% (inactive)
O=C(c1ccc2c(c1)N(Cc1cccc(Cl)c1)C(=O)c1ccccc1S2(=O)=O)N1CCc2ccccc21 | -3% (active)
Cc1ccccc1C(=O)NCC(c1ccc(N(C)C)cc1)N1CCCC1 (configuration not stated) | 66% (inactive)
COc1ccc(/C=C\C(=O)NC2CC(=O)N(c3ccccc3)C2)cc1OC (configuration not stated) | 134% (inactive)
COC(=O)c1cccc2c1NC(c1cccnc1)C1CC=CC21 (configuration not stated) | 111% (inactive)
Cc1ccc(NC(=O)CN2C(=O)C(C)(C)c3ccccc32)cc1 | 77% (inactive)
CCS(=O)(=O)N1CCc2cc(C(=O)Nc3ccc(OC)cc3OC)ccc21 | 88% (inactive)
Oc1c(C(c2ccccc2Cl)N2CCCC2)sc2nc(-c3ccco3)nn12 (configuration not stated) | 82% (inactive)
COc1cccc(N2CCN(C(=O)c3cnc4c(-c5ccccc5)c(C)nn4c3C)CC2)c1 | 76% (inactive)
CCOCCc1nn2c(=O)cc(COC(=O)c3ccc(NC(=O)c4cccs4)cc3)nc2s1 | 118% (inactive)
CCN1CCN(C(c2ccccc2)c2c(O)cc(C)n(CCOC)c2=O)CC1 (configuration not stated) | 91% (inactive)
O=C(NCc1ccc(Cl)cc1)c1ccc2oc(=O)n(Cc3ccccc3)c2c1 | 129% (inactive)
COc1ccc(-c2nnn3c2nc(N2CCCC(C)C2)c2ccccc23)cc1 (configuration not stated) | 0% (active)
CCOC(=O)c1cnc2c(ccc3ccccc32)c1Nc1ccc(OCC)cc1 | -2% (active)
COc1cccc(C(=O)Nc2cccc(C(=O)OCc3cc(=O)n4c(C)csc4n3)c2)c1 | 133% (inactive)
CCOc1ccc(C(=O)N2CCCCC2CCN2CCOCC2)cc1 (configuration not stated) | 88% (inactive)
Oc1ccc(NCc2ccc(OCc3ccccc3)cc2)cc1 | 87% (inactive)
CN(C)c1ccc(Nc2ncnc3sc4c(c23)CCCC4)cc1 | 124% (inactive)

SMILES | survival
CCOc1ccc(-c2c(C)nn3c(-c4ccccc4)c(C(=O)NCCOC)cnc23)cc1OCC | -6% (active)
CC(=O)Nc1ccc(S(=O)(=O)Nc2ccc(-c3cn4c(C)csc4n3)cc2)cc1 | 69% (inactive)
COc1ccc(S(=O)(=O)c2c(Nc3ccc(C)cc3)sc(C(=O)c3ccc4c(c3)OCO4)c2N)cc1 | 143% (inactive)
CCc1c(CN2CCN(c3ccc(F)cc3)CC2)csc1C | 75% (inactive)
CC1CCc2onc(C(=O)N3CCN(c4cccc(C(F)(F)F)c4)CC3)c2C1 (configuration not stated) | 10% (active)
CCOC(=O)c1ccccc1NC(=O)NCc1cccn1Cc1ccc(F)cc1 | 84% (inactive)
CCN(CC)C(=O)CSc1nc2cc3c(cc2c(=O)n1CCCCCC(=O)NCc1ccc(OC)cc1)OCO3 | -3% (active)
COc1ccccc1CNC(=O)c1cccn1-c1nnc(N2CCCCC2)s1 | 10% (active)
C/C(=N\NC(=O)COc1ccccc1)C1C(=O)c2ccccc2C1=O | 107% (inactive)
O=C(COCc1cc(-c2cccs2)on1)N1CCN(c2ccccc2)CC1 | 68% (inactive)
CCc1ccc(CN(Cc2ccco2)c2cnc(S(C)(=O)=O)nc2C(=O)Nc2c(C)cccc2C)cc1 | 70% (inactive)
COc1ccc(CNC(=O)C2CCN(c3nc4ccccc4[nH]3)CC2)cc1OC | 47% (inactive)
CN1CCN(C(=O)C(=O)Nc2c3c(nn2-c2ccc(Cl)cc2)CSC3)CC1 | 71% (inactive)
Cc1cc(C)c(NC(=O)Cn2c(=O)n(CCC(=O)N3CCc4ccccc4C3)c(=O)c3ccccc32)c(C)c1 | 83% (inactive)
CCn1ccc2cc(S(=O)(=O)N3CCCN(C(=O)NCC(=O)OC)CC3)ccc21 | 128% (inactive)
CCC(c1nnnn1C1CCCC1)N1CCN(Cc2ccccc2)CC1 (configuration not stated) | 104% (inactive)
CCOc1cccc2cc(-c3cn4c(n3)sc3cc(C)ccc34)c(=O)oc12 | -6% (active)
CCOc1ccc(NC(=O)C(CC)n2c(=O)c(-c3ccccc3NC(C)=O)nc3ccccc32)cc1 (configuration not stated) | 64% (inactive)
CCC(C)Nc1ncnc2c1cnn2-c1ccc(F)cc1 (configuration not stated) | 71% (inactive)
Cc1c(Cl)cccc1NC(=O)CC(c1ccc(F)cc1)N1Cc2ccccc2C1=O (configuration not stated) | 10% (active)
O=C(O)CC1=C(c2cccs2)CCC1=O | 105% (inactive)
CCc1nn2c(=O)cc(COC(=O)c3ccc(NC(=O)C4CCCCC4)cc3)nc2s1 | 68% (inactive)

SMILES | survival
COc1ccc(NC(=O)CSc2nc(-c3ccc(OC)cc3)cc(=O)[nH]2)cc1 | 148% (inactive)
CCn1c(=O)c2cc(C(=O)N(C)c3cc(C)ccc3C)sc2c2ccccc21 | 125% (inactive)
CCOC(=O)c1c(C)[nH]c(C)c1S(=O)(=O)N1CCC(C(=O)Nc2ccc(C)c(Cl)c2)CC1 | 63% (inactive)
Cc1nc2c(C(=O)NCc3ccccc3Cl)cnn2c(C)c1Cc1ccccc1 | 85% (inactive)
O=C(NCc1ccncc1)C1CCN(C(=O)c2cccc(Cl)c2)CC1 | 111% (inactive)
COc1ccc(-c2cn3cccnc3n2)cc1NC(=O)c1ccccc1C(F)(F)F | 69% (inactive)
COc1cccc(NC(=O)N(Cc2nc3ccccc3c(=O)[nH]2)C2CCCCC2)c1 | 122% (inactive)
COc1ccc(OC)c(CC2C(=O)Nc3ccc(Br)cc32)c1 (configuration not stated) | 84% (inactive)
COC(=O)c1cc2oc(C)cc2n1Cc1cc(C)ccc1C | -2% (active)
CCS(=O)(=O)NCC(c1ccco1)N1CCN(c2ccccc2)CC1 (configuration not stated) | 89% (inactive)
CCCN1C(=O)CN(C2CCCCCC2)C(=O)C1c1ccc(OCC)c(OC)c1 (configuration not stated) | 120% (inactive)
O=C(Cn1c(=O)n(Cc2ccco2)c(=O)c2sc3ccccc3c21)Nc1ccc(F)cc1F | 84% (inactive)
COC(=O)c1cc2oc(C)cc2n1CC(=O)Nc1cc(Cl)ccc1OC | 88% (inactive)
CC(C)CCn1c(SCc2cccc(F)c2)nc2ccsc2c1=O | 76% (inactive)
CC1CN(C(=O)C(C)Sc2nc(-c3ccccc3)cc(C(F)(F)F)n2)CC(C)O1 (configuration not stated) | 101% (inactive)
Clc1cccc(N2CCN(c3ncnc4c3nc3n4CCCCC3)CC2)c1 | 3% (active)
COc1ccc(N2CCN(S(=O)(=O)c3ccc(-c4ccno4)cc3OC)CC2)cc1 | 1% (active)
O=C(/C=C/c1ccccc1)NC1CCSC1=O (configuration not stated) | 108% (inactive)
CC1=C(C(=O)Nc2ccc(C)cc2C)C(c2cccs2)n2nc(SCc3cccc(C)c3)nc2N1 (configuration not stated) | 126% (inactive)
N#Cc1ccccc1NC(=O)C(=O)NCCc1csc2nc(-c3cccc(F)c3)nn12 | 81% (inactive)
Cc1ccc2nc(NC(=O)CSc3nccn3Cc3ccc(F)cc3)sc2c1 | 80% (inactive)
COc1ccccc1N1CCN(C(=O)CCn2cnc3onc(-c4ccc(F)cc4)c3c2=O)CC1 | 87% (inactive)

SMILES | survival
COc1ccccc1C(=O)NCCn1cc(SCc2ccc(C)cc2)c2ccccc21 | 3% (active)
Cc1ccc(CN2C(=O)CN(C3CCCCCC3)C(=O)C2c2ccc(F)cc2)cc1 (configuration not stated) | 1% (active)
COc1ccc(CC(=O)NCc2ccc3c(c2)CCN3C(C)=O)cc1OC | 78% (inactive)
COc1ccccc1Nc1nc2c(S(=O)(=O)c3ccc(C(C)C)cc3)nnn2c2ccsc12 | 116% (inactive)
CCOC(=O)c1cnc2ccc(OC)cc2c1Nc1ccc(OCc2ccccc2Cl)cc1 | 6% (active)
Cc1ccc(-c2nn3c(-c4ccccc4C)nnc3c3ccccc23)cc1 | 51% (inactive)
CC1CCN(CC(=O)N2CCN(c3ccccc3)CC2)CC1 | 106% (inactive)
O=C(NCC(c1cccnc1)N1CCc2ccccc2C1)C(=O)Nc1cccc(Cl)c1 (configuration not stated) | 47% (inactive)
Oc1cccc2c1NCCC2 | 113% (inactive)
CC(=O)N1c2ccc(S(=O)(=O)NCC3CCC(C(=O)Nc4cccc(C)c4)CC3)cc2CC1C (configuration not stated) | 91% (inactive)
Cc1ccccc1C(=O)Nc1cccc(OCc2cc(=O)n3cccc(C)c3n2)c1 | 90% (inactive)
Cc1oc(-c2cccc(Cl)c2)nc1CN1CCCC(C(=O)NCc2ccc(F)cc2)C1 (configuration not stated) | 64% (inactive)
O=C(Nc1ccc(F)cc1)c1ccc(CN2CC(=O)N3CCCCC3C2=O)cc1 (configuration not stated) | -6% (active)
COc1cc(C(=O)Nc2ccc3nc(SCc4ccccc4)sc3c2)cc(OC)c1OC | 86% (inactive)
CCn1c(=O)n(-c2ccc3c(c2)OCO3)c2nc(-c3ccc(C(C)C)cc3)nc(C(N)=O)c21 | 130% (inactive)
CCCCCn1c(CCNC(=O)c2cccc(C)c2)nc2ccccc21 | 2% (active)
Cc1nn(-c2ccccc2)c(OC(=O)C(C)C)c1Sc1ccc(Cl)cc1 | 39% (inactive)
COc1ccc(OC)c(CNC(=O)c2cc(=O)[nH]c3ccc(S(=O)(=O)N4CCCCC4C)cc23)c1 (configuration not stated) | 1% (active)
CCc1cccc(CC)c1NC(=O)C(CC)n1nc(C)n2c(cc3cc(C)ccc32)c1=O (configuration not stated) | 73% (inactive)
CCc1nc2sc3c(N4CCCCC4)ncnc3c2c2c1CCCC2 | 136% (inactive)
CCS(=O)(=O)c1ccccc1C(=O)N(Cc1cccnc1)c1nc2cc(C)c(C)cc2s1 | 118% (inactive)
